Each structure is given as a SMILES string. “And” between values parts separate entries of the source, which are not always exact repeats. Identical values can stand only once. Records with an inconclusive call do not appear. A number with no mark means an inactive call. The source made the active and inactive calls. The call rests on the fitted dose curve; in most records, active means well fitted curve in the direction sought with a large enough effect; inconclusive means small, poorly fitted or top-dose-only effect, or another doubt; inactive means no such curve, though single readings can be large; an effect the other way counts as inactive or inconclusive.

This note sets out measurements from PubChem BioAssay (NCATS).

One assay has as its system TAB165. The experiment in a line: qHTS profiling for inhibitors of Plasmodium falciparum proliferation (AID 504749). Further: nearly all actives have a fitted effect of over 60% in size. Particulars: P. falciparum in erythrocytes, SYBR Green DNA, 72 h; series mostly up to 28.7 µM. Summed up:
(§1)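 P. falciparum-infected erythrocytes (0.3% parasitemia, 2.5% hematocrit final) were exposed to compounds for 72 h at 37 C in 5% CO2, then lysed with SYBR Green buffer overnight at room temperature; parasite DNA fluorescence was normalized to artemisinin and DMSO controls.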
A general note: In qHTS, concentration-response curves come from the screen itself.

Another assay has as its system W2. Described as above. Particulars: P. falciparum in erythrocytes, SYBR Green DNA, 72 h; series mostly up to 28.7 µM. Summed up:
as §1

For the next assay, the system named is HEK293. The experiment in a line: Cytotoxic Profiling of Annotated Libraries Using Quantitative High-Throughput Screening (AID 1296008). Further: nearly all actives have a fitted effect of over 60% in size. On max response: on the % scale 0 is the no-effect control and ±100 the full control effect. Particulars: Five cell lines viability, CellTiter-Glo ATP luminescence, 48-72 h; max response: stronger effect = lower value. Summed up:
(§2)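 Compounds were pin-transferred onto cells and incubated 48 or 72 hr at 37 degree Celsius, 95% humidity. CellTiter-Glo was added, plates sat 10 min at room temperature, then ATP-coupled luminescence was imaged as the viability read-out.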
Background: ATP-based viability assays read luminescence as a measure of living cells.

Assay [1] deals with HaCat. The description is as above. Particulars: Five cell lines viability, CellTiter-Glo ATP luminescence, 48-72 h; max response: stronger effect = lower value. Summed up:
as §2

The subject of another assay is KB-3-1. The description is as above. Particulars: Five cell lines viability, CellTiter-Glo ATP luminescence, 48-72 h; max response: stronger effect = lower value. Summed up: as §2
Assay [2] concerns HACAT. Nature of the assay: qHTS assay to identify novel small-molecules to repurpose for Merkel cell carcinoma treatment (AID 1296009). Further: nearly all actives have a fitted effect of over 60% in size. On activity change, negative = cytotoxicity: on the % scale 0 is the no-effect control and ±100 the full control effect. Particulars: MCC and control cell lines, CellTiter-Glo viability, 72 h; at 44.8 µM (top of the series) unless noted. The method, boiled down: (§3)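 Cells exposed to NPC (8-point) and MIPE (11-point) compound dilutions for 72 hr at 37 degree celsius; viability read by CellTiter-Glo luminescence, normalized to no-cell and DMSO in-plate controls.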

In a further assay the test system is MCC-13. The assay is described as above. The note with it: MCC and control cell lines, CellTiter-Glo viability, 72 h; series mostly up to 46 µM. Summed up:
as §3

A further assay deals with MCC-26. Described as above. Particulars: MCC and control cell lines, CellTiter-Glo viability, 72 h; series mostly up to 46 µM. The method, boiled down:
as §3

For a further assay, the system named is C33A. Nature of the assay: Primary qHTS to identify gynecologic anti-cancer compounds using libraries of approved drugs and bioactive compounds (AID 1345084). Further: nearly all actives have a fitted effect of over 55% in size. The note with it: Gynecologic cancer cell panel viability, ATPlite luminescence, 48 h; series mostly up to 57.5 µM. Summed up:
(§4)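 Luminescence from the ATPlite ATP-monitoring reagent indicates viable cell number; lower signal means cytotoxicity. Cells received compound 16 h after seeding and were exposed for 48 h across five concentrations.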

Another assay has as its system CASKI. The description is as above. The note with it: Gynecologic cancer cell panel viability, ATPlite luminescence, 48 h; series mostly up to 57.5 µM. Summed up: as §4
The subject of the next assay is Es-2. Described as above. Particulars: Gynecologic cancer cell panel viability, ATPlite luminescence, 48 h; series mostly up to 57.5 µM. Summed up:
as §4

Assay [3] concerns NIH3T3. The experiment in a line: Cytotoxic Profiling of Annotated Libraries Using Quantitative High-Throughput Screening (AID 1296008). Further: nearly all actives have a fitted effect of over 60% in size. On max response: on the % scale 0 is the no-effect control and ±100 the full control effect. Particulars: Five cell lines viability, CellTiter-Glo ATP luminescence, 48-72 h; max response: stronger effect = lower value. The method, boiled down: as §2
In the next assay the test system is MKL-2. Nature of the assay: qHTS assay to identify novel small-molecules to repurpose for Merkel cell carcinoma treatment (AID 1296009). Further: nearly all actives have a fitted effect of over 60% in size. Particulars: MCC and control cell lines, CellTiter-Glo viability, 72 h; series mostly up to 46 µM. Summed up:
as §3

A further assay deals with CAOV3. The experiment in a line: Primary qHTS to identify gynecologic anti-cancer compounds using libraries of approved drugs and bioactive compounds (AID 1345084). Further: nearly all actives have a fitted effect of over 55% in size. Particulars: Gynecologic cancer cell panel viability, ATPlite luminescence, 48 h; series mostly up to 57.5 µM. Summed up: as §4
The next assay relates to MKL-1. Nature of the assay: qHTS assay to identify novel small-molecules to repurpose for Merkel cell carcinoma treatment (AID 1296009). Further: nearly all actives have a fitted effect of over 60% in size. The note with it: MCC and control cell lines, CellTiter-Glo viability, 72 h; series mostly up to 46 µM. Summed up:
as §3

In assay [4] the test system is NIH3T3. The description is as above. Particulars: MCC and control cell lines, CellTiter-Glo viability, 72 h; at 44.8 µM (top of the series) unless noted. Summed up: as §3
The test system of the next assay is UISO. The description is as above. The note with it: MCC and control cell lines, CellTiter-Glo viability, 72 h; series mostly up to 46 µM. The method, boiled down: as §3
For another assay, the system named is WaGa. The assay is described as above. Particulars: MCC and control cell lines, CellTiter-Glo viability, 72 h; series mostly up to 46 µM. The method, boiled down: as §3
For the next assay, the system named is HEK293T. The description is as above. The note with it: MCC and control cell lines, CellTiter-Glo viability, 72 h; at 44.8 µM (top of the series) unless noted. Summed up:
as §3

A further assay has as its system CRL-7250. The experiment in a line: Cytotoxic Profiling of Annotated Libraries Using Quantitative High-Throughput Screening (AID 1296008). Further: nearly all actives have a fitted effect of over 60% in size. On max response: on the % scale 0 is the no-effect control and ±100 the full control effect. The note with it: Five cell lines viability, CellTiter-Glo ATP luminescence, 48-72 h; max response: stronger effect = lower value. The method, boiled down: as §2
Potency means the concentration at half of the fitted maximal effect.

In the case of `CSc1ccc2c(c1)C(N1CCN(C)CC1)Cc1ccccc1S2` (stereo unspecified), the results for the Potency with TAB165, in the assay on W2 and in the assay with HEK293 were 12.6 µM (active), 5.36 µM (active) and 16.8 µM (active), respectively. The molecule was called inactive in the assay on HaCat [1] and in the assay on HACAT [2]. For the same molecule, the max response in the assay on KB-3-1 is 0.66%. The Potency result in the assay on MCC-13, in the assay with MCC-26, in the assay on C33A, in the assay on CASKI and in the assay on Es-2 was “inactive” each time.
For the molecule `CC(=O)O[C@@]12CO[C@@H]1C[C@H](O)[C@@]1(C)C(=O)[C@H](O)C3=C(C)[C@@H](OC(=O)[C@H](O)[C@@H](NC(=O)OC(C)(C)C)c4ccccc4)C[C@@](O)([C@@H](OC(=O)c4ccccc4)[C@H]21)C3(C)C`, the Potency in the assay with HEK293 was 0.0021 µM (active); with KB-3-1, 0.0073 µM (active); in the assay with NIH3T3 [3] it was 0.0084 µM (active). In addition, the Potency result in the assay with MKL-2, with C33A, with CAOV3 and with CASKI was “inactive” throughout.
In the case of `C[C@](N)(Cc1ccc(O)cc1)C(=O)O`, the Potency result in the assay on TAB165 and in the assay with W2 was “inactive” in each case. The activity change, negative = cytotoxicity with MCC-13 is 6.34% [at 4.84 µM]; in the assay on MCC-26, 5.04% [at 4.84 µM]; in the assay with MKL-1, -2.87% [at 4.84 µM]; in the assay with MKL-2 it was 7.48% [at 4.84 µM]; in the assay on UISO, 17.6% [at 4.84 µM]; with WaGa, -0.23% [at 4.84 µM]. In addition, the activity change, negative = cytotoxicity in the assay with C33A is 11.8% [at 6.55 µM]; with CAOV3, 1.31% [at 6.55 µM]; with CASKI, 2.23% [at 6.55 µM]; with Es-2, -8.81% [at 6.55 µM]. The outcome in the assay with NIH3T3 [4] is “inactive [at 4.96 µM]”.
On to `CNCCCC1c2ccccc2C=Cc2ccccc21`, for which the Potency is 0.51 µM (active) in the assay with W2 and 21.1 µM (active) in the assay with MKL-2. Further, the max response in the assay on HaCat [1] is -1.18%; with KB-3-1 it was 6.95%. The Potency result in the assay on MCC-13, in the assay with UISO and with C33A was “inactive” each time.
With `CCN(CC)C(C)CN1c2ccccc2Sc2ccccc21` (stereo unspecified), the molecule was called inactive with HEK293T and with NIH3T3 [4]. The Potency entry in the assay with MCC-13, with MCC-26, in the assay with MKL-1, with MKL-2, in the assay on UISO and in the assay on WaGa was “inactive” in each case. In addition, the Potency result in the assay with C33A, in the assay with CAOV3, in the assay on CASKI and in the assay with Es-2 was “inactive” in each case.
For the molecule `COc1ccc2cc1Oc1ccc(cc1)C[C@H]1c3c(cc4c(c3Oc3cc5c(cc3OC)CCN(C)[C@@H]5C2)OCO4)CCN1C`, the Potency is 10.6 µM (active) and 7.31 µM (active) with HEK293; 23.7 µM (active) in the assay with MKL-1; 3.35 µM (active) with MKL-2; 18.8 µM (active) in the assay with WaGa. The call with HaCat [1] and in the assay on HACAT [2] was inactive. Moreover, the max response with KB-3-1 was 0.814%. Also, the Potency entry with MCC-13, with MCC-26, with C33A, with CASKI and with Es-2 was “inactive” in each case.
With `OCc1cc(C(O)CNCCCCCCOCCCCc2ccccc2)ccc1O` (stereo unspecified), the max response with CRL-7250 is -15.6%; in the assay with HaCat [1], 2.23%; in the assay on KB-3-1, -19.3%; in the assay with NIH3T3 [3], -10.4%. Moreover, the Potency entry in the assay on MCC-13, in the assay on MCC-26, with MKL-1, with WaGa, in the assay on C33A and with CASKI was “inactive” each time. For the same molecule, the Potency result in the assay with Es-2 was “inactive”. Also, the Potency in the assay with CAOV3 is 22.4 µM (active).
Consider `O=C1NC(=O)[C@@]2(CCOc3ccc(F)cc32)N1`, for which the Potency entry in the assay on TAB165, with W2, in the assay with MCC-13, in the assay on MCC-26, in the assay on MKL-1 and in the assay with MKL-2 was “inactive” each time. The Potency entry in the assay on UISO, in the assay on WaGa, in the assay on C33A, in the assay on CASKI and in the assay with Es-2 was “inactive” each time. The call with HEK293T was inactive.
Turning to `CN1CCCCC1CCN1c2ccccc2Sc2ccc(S(C)=O)cc21` (stereo unspecified), in the assay with W2, the Potency was 1.9 µM (active). Besides, the molecule was classed as inactive in the assay on CRL-7250, with HaCat [1] and in the assay with HACAT [2]. The max response in the assay on KB-3-1 is -15.2% and 0.424%; with NIH3T3 [3], -18.7%. In addition, the Potency result in the assay on MCC-13, with MCC-26, with MKL-1, in the assay with MKL-2, in the assay on UISO and in the assay on C33A was “inactive” throughout. In addition, the Potency entry in the assay with CAOV3, in the assay on CASKI and with Es-2 was “inactive” in each case.
